# Shown is part of a subset that was picked to be rich in hits.
# SARS PLpro yeast: qHTS of Yeast-based Assay for SARS-CoV PLP | S. cerevisiae expressing SARS-CoV PLpro, growth rescue | Potency, µM (doses to about 32.9 µM), inactives show at the highest dose activity, positive = growth rescue, actives largely listed as activators | actives 0.19% (n = 330,000) | AID 485353, 2010; calls by dose curve; also: potency is read from the fitted curve at half-maximal effect; 0% is about no effect; nearly all actives have a fitted effect of over 55% in size
# AmpC inh detg: qHTS Inhibitors of AmpC Beta-Lactamase (assay with detergent). Potency, µM (series often up to 114 µM), for the others: at the top dose activity change, negative = inhibition, actives largely listed as inhibitors. AID 485294, 2010. AmpC hydrolysis of nitrocefin, absorbance 480 nm, 0.01% Triton. actives 0.041% (n = 370,000);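 also: potency is read from the fitted curve at half-maximal effect; 0% = no-compound wells and -100% = no-enzyme wells; nearly all actives have a fitted effect of over 25% in size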
# Target sequence (P00811 whole entry, looked up): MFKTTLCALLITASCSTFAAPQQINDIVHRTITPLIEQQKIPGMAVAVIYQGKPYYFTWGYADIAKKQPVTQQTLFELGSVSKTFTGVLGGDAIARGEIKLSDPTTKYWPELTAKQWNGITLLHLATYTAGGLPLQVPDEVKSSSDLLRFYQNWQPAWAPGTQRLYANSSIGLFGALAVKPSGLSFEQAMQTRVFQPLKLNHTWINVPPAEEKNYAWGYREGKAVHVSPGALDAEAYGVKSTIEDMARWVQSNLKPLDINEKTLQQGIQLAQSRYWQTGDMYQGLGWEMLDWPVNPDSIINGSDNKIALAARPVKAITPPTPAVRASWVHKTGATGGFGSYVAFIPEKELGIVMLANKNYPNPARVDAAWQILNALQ
#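 20 mM phosphate pH 7.0 + 0.01% (detergent screen) or 0.0001% Triton X-100; 5.3 nM AmpC reagent; cpd preinc 15 min RT; nitrocefin (800 uM stock) to start; A480 q20 s × 4 min; Activity was normalised to no-enzyme and no-compound control wells.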
# AmpC no deterg: qHTS Inhibitors of AmpC Beta-Lactamase (assay without detergent); Potency, µM (titrated, usually from 57.1 µM), for inactives: at the highest dose activity change, negative = inhibition, actives largely listed as inhibitors; AmpC nitrocefin hydrolysis, absorbance 480 nm, 0.0001% Triton; actives 0.52% (n = 330,000); P00811;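 also: potency is read from the fitted curve at half-maximal effect; plate controls were no compound for no effect and no enzyme for full effect; nearly all actives have a fitted effect of over 20% in size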
#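 20 mM phosphate pH 7.0 + 0.01% (detergent screen) or 0.0001% Triton X-100; 5.3 nM AmpC reagent; cpd preinc 15 min RT; nitrocefin (800 uM stock) to start; A480 q20 s × 4 min; Activity was normalised to no-enzyme and no-compound control wells.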
# CHX counter: Cycloheximide Counterscreen for Small Molecule Inhibitors of Shiga Toxin. cell reporter, cycloheximide protein synthesis inhibition counterscreen. max response, %. actives 12% (n = 300,000). AID 2314, 2010; in the data active = max response mostly above about 13%, no sharp cut-off; inactive = mostly below about 14%; also: read at 38.3 µM for the half of the compounds with a filed dose; 0% is about no effect
# Shiga toxin inh: A qHTS for Small Molecule Inhibitors of Shiga Toxin; actives 9.2% (n = 290,000); inhibition, % at 38.7 µM; Vero cells, Shiga toxin protein synthesis inhibition reporter; in the data active = inhibition mostly above about 28%, no sharp cut-off; inactive = mostly below about 43%; also: 0% is about no effect
# AMA1-RON2 inh: qHTS for Inhibitors of AMA1-RON; Towards Development of Antimalarial Drug Lead: Primary Screen | Plasmodium falciparum AMA1 (3D7) - RON2 peptide interaction | AlphaScreen AMA1-biotinylated RON2 peptide binding | Potency, µM (doses to about 58.2 µM), without a hit: at the highest dose activity change, negative = inhibition, most hits filed as inhibitors | actives 0.2% (n = 360,000) | AID 720542, 2013;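 also: potency is read from the fitted curve at half-maximal effect; 0% = vehicle wells and -100% = peptide control; nearly all actives have a fitted effect of over 45% in size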
#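 AMA1 (3D7) with his tag at 25 nM final met compounds first, then biotinylated RON2 peptide at 25 nM; detection used donor plus acceptor beads, 10 µg/mL apiece, read by AlphaScreen after 30 min at room temperature.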
# Numbers without * were called inactive; ? = inconclusive; / = no result given; [ ] = remark or other dose. Unless noted, calls follow the shape of the dose curve; as a rule, active = well fitted curve in the direction sought with a large enough effect; inconclusive = small, poorly fitted or top-dose-only effect, or another doubt; inactive = no such curve, though single readings can be large; an effect the other way counts as inactive or inconclusive.
SMILES,SARS PLpro yeast,AmpC inh detg,AmpC no deterg,CHX counter,Shiga toxin inh,AMA1-RON2 inh
CCN1CCCC1CNC(=O)c1csc2c1CCCC2 (centres undefined),5%,3%,?,-2,-3,-18%
COCCN1CCN(C(=O)c2cc(COc3cc(C)ccc3C)on2)CC1,2%,-11%,106%,39*,81*,-9%
CCCOC(=O)c1ccc(NC(=O)C2C3CCC(C3)C2C(=O)O)cc1 (centres undefined),0%,-7%,-22%,47*,20*,7%
COc1ccc(C(=O)OCC[N+]2(C)CCCCC2)cc1,-2%,-2%,-2%,44*,107*,-3%
CCOc1cc(S(=O)(=O)NC2CCCCCC2)ccc1F,-23%,10%,9%,23,41*,13%
Cc1ccccc1CSCC(=O)NC(=O)NCc1ccco1,-4%,1%,-27%,16*,12,-28%
Cn1cc(/C=C(\C#N)C(=O)Nc2ncc(Cc3ccc(Cl)cc3)s2)c2ccccc21,12%,5%,-18%,-3,-8,0%[2.32 µM]
CCC(=O)c1ccc(OCC(=O)OCC(=O)NCC2CCCO2)cc1 (centres undefined),-2%,3%,-15%,19*,20,2%
O=C(Nc1ccccc1C(F)(F)F)c1cnccn1,5%,-3%,-3%,2,-20,4%
Cc1cc(C(=O)CN2CCCC2)c(C)n1-c1ccc(Cl)cc1,-2%,1%,1%,9,21,0%
CCCc1nc2ccc(NC(C)=O)cc2c(=O)n1Cc1ccc(Cl)cc1,-2%,-1%,148%,43*,90*,-16%
O=C(Nc1ccc2c(c1)OCO2)c1cccc(S(=O)(=O)N2CCCC2)c1,-9%,?,-48%,24*,41*,-9%
Cc1ccccc1NC(=O)Nc1cnccn1,?,-15%,-8%,9,74,-4%
O=C(NCC1CCCO1)c1ccc[nH]1 (centres undefined),2%,-12%,-12%,-1,-10,-3%
O=C(CSc1nc2ccccc2[nH]1)N/N=C/c1ccco1,1%,-1%,-22%,24*,62*,0%
CCN(CC)Cc1cc(CCNC(=O)c2ccc(Cl)cc2)ccc1O,10%,7%,-29%,17*,21,0%
COc1ccc(/C=C/C(=O)c2ccc(OC)cc2OC)cc1,-5%,0%,-2%,37*,48*,-16%
Cc1ccc(N=c2sc(C)c(C)n2C)cc1,15%,-14%,-7%,70*,80*,-5%[2.32 µM]
CCOC(=O)C[n+]1ccc2c([nH]c3ccccc32)c1C,1%,-19%,-28%,-3,/,-9%
Cc1ccc(-c2noc(CSc3nnnn3C3CCCCC3)n2)cc1,-15%,?,-28%,-3,-4,28%
Cc1ccc(N(CC(=O)NC2CCCC2)C(=O)c2nsc(Cl)c2Cl)cc1,-3%,-8%,-35%,30*,29*,-7%
COc1ccccc1N1CCN(C(=O)C2CCN(C(=O)c3ccc(C(C)(C)C)cc3)CC2)CC1,-1%,-2%,233%,-4,-5,-6%
C=CCN(CC=C)S(=O)(=O)c1ccc(NC(=S)NC(=O)/C=C/c2ccccc2)cc1,-1%,-14%,-38%,7,7,-5%
NC(=O)c1ccccc1-c1noc(-c2ccccc2F)n1,-1%,-1%,-6%,/,/,/
COc1cccc(OCc2cc(C(=O)NCC3CCCCC3)no2)c1,-10%,?,-12%,35*,38*,8%
SMILES,SARS PLpro yeast,AmpC inh detg,AmpC no deterg,CHX counter,Shiga toxin inh,AMA1-RON2 inh
Cc1cc(C)c(C)c(C(O)(C(=O)O)c2ccccc2)c1 (centres undefined),/,/,/,/,/,15%
COc1cc(NC(=O)c2cc(-c3ccco3)on2)c(OC)cc1Cl,-2%,-19%,-22%,5,12,-6%
O=C(Cn1cc(C(=O)c2ccco2)c2ccccc21)Nc1ccccc1,1%,18%,-55%,1,5,0%
O=C(Nc1ccc2c(c1)OCCO2)c1ccc(S(=O)(=O)N2CCCCC2)cc1,6%,-13%,-25%,33*,64,-7%
O=C1CC(c2ccco2)CC(O)=C1C=Nc1ccc(Br)cc1 (centres undefined),-10%,2%,-10%,11,-5,-2%
CCOC(=O)c1ccc(NC(=O)N2CCc3ccccc32)cc1,-3%,0%,-28%,29*,58*,-2%
Cn1c(SCc2ccccc2)nccc1=O,/,/,/,/,/,-24%
O=C(CSc1nnc(-c2ccccn2)o1)Nc1ccccc1F,-12%,3%,-13%,25*,74*,0%
O=C(COc1ccccc1)N1CCN(C(=O)c2ccco2)CC1,7%,-1%,1%,-1,-6,2%
C#CCN(CC=C)C(=O)c1ccc(OC2CCN(S(=O)(=O)N(C)C)CC2)cc1,-1%,-17%,25%,37*,62*,3%
CC1Cc2ccccc2N1C(=O)CCS(=O)(=O)c1cccs1 (centres undefined),0%,-13%,-14%,33*,60*,-2%
O=C(COc1ccc2ccc(=O)oc2c1)Nc1ccc2c(c1)OCCO2,-1%,?,-17%,13*,9,-5%
Cc1cccc(NC(=O)c2ccc(NC(=O)c3ccccc3Br)cc2)c1,2%,-7%,-48%,20*,37,7%
CCn1cnc2c(cnn2-c2ccccc2)c1=O,1%,-13%,-14%,27,84,0%
O=C1c2ccccc2C(=O)c2c(NCc3cccnc3)cccc21,-5%,-10%,-13%,10,58,?
CN(C)c1ccc(/C=N/NC(=O)c2ccco2)cc1,-35%,-12%,-13%,41*,73,-1%
Cc1ccc(NC(=S)N(CCCN2CCCC(C)C2)Cc2ccco2)cc1C (centres undefined),-1%,-8%,15%,-1,14,11%
CCc1nc(SCC(=O)c2ccc(C)c(C)c2)n[nH]1,3%,?,-9%,12,70*,8%
C=CCNC(=S)N/N=C/c1ccc(N(CC)Cc2ccccc2)cc1,?,-12%,-12%,13*,-3,-4%
CC1CCc2nn(CC(=O)NCCC3=CCCCC3)cc2C1 (centres undefined),-1%,?,0.56µM*,6,14,5%

# Bioassay records deposited in PubChem by National Center for Advancing Translational Sciences (NCATS).
